From PubChem BioAssay
Pol eta inh – blocks human DNA polymerase eta activity. Q9Y253. Potency, µM (titrated, usually from 114 µM), for the others: at the top dose activity change, negative = inhibition, hits mostly inhibitors. AID 588591. hit rate 1.2% among 390,000. recombinant Pol eta, fluorescent DNA replication assay; note: % is set by controls: 0 for no effect and ±100 for the full control effect
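Pol eta at 10 nM preincubated with compounds 15 min at room temperature; reaction started with fluorescent substrate (50 nM final) and read kinetically at 0 and 10 min.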
Pol kappa inh – blocks human DNA polymerase kappa activity; hit rate 0.53% among 400,000; purified Pol kappa, fluorescent DNA synthesis assay, 10 min; Q9UBT6; AID 588579; Potency, µM (titrated, usually from 107 µM), for the others: top-dose activity, negative = inhibition, most hits filed as inhibitors; note: % is set by controls: 0 for no effect and ±100 for the full control effect
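Fluorescent qHTS in 1536-well format: enzyme (10 nM) and compound sat 15 min at room temperature before 50 nM substrate (final) was added. Signal taken at 0 and 10 min; no-enzyme buffer wells were negative controls.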
WRN inhibitor – WRN helicase (human) inhibition. Q14191. WRN helicase unwinding, fluorescent forked duplex, kinetic. Potency, µM (top dose mostly 114 µM), for inactives: top-dose activity change, negative = inhibition, actives largely listed as inhibitors. hit rate 0.46% among 360,000; note: % is set by controls: 0 for no effect and ±100 for the full control effect; nearly all actives have a fitted effect of over 55% in size
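Kinetic red-fluorescence monitoring (525/598 nm) tracks WRN helicase activity after 100 nM fluorophore-quencher forked duplex and 2 mM ATP are added to 20 nM enzyme pretreated 15 min at room temperature with compound.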
POLB inh – DNA polymerase beta (human) inhibition. Pol beta primer extension/strand displacement, fluorescence kinetic. P06746. hit rate 1.3% among 340,000. Potency, µM (doses to about 114 µM), for the others: at the top dose activity change, negative = inhibition, hits mostly inhibitors; note: % is set by controls: 0 for no effect and ±100 for the full control effect
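Human Pol beta at 10 nM; strand-displacement substrate 50 nM final. Compound exposure 15 min at room temperature before start, reaction 10 min at room temperature.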
POLI inh – DNA polymerase iota (human) inhibition; Q9UNA4; Pol iota fluorescent replication assay, 10 min; Potency, µM (series often up to 115 µM), inactives show top-dose activity, negative = inhibition, hits mostly inhibitors; hit rate 1% among 390,000; AID 588590
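Fluorescent replication assay read twice, at 0 min and 10 min after adding 50 nM (final) substrate. Enzyme (10 nM) and compounds were first incubated 15 min at room temperature; enzyme-free buffer wells were negative controls.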
FEN1 inh – human FEN1 inhibition; P39748; Recombinant FEN1 flap cleavage, fluorescence, 15 min; Potency, µM (titrated, usually from 114 µM), without a hit: at the top dose activity change, negative = inhibition, actives largely listed as inhibitors; hit rate 0.35% among 390,000; AID 588795; note: % is set by controls: 0 for no effect and ±100 for the full control effect; nearly all actives have a fitted effect of over 65% in size
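In this screen, 50 nM flap DNA substrate was added to 10 nM FEN1 pretreated with compound for 15 min at room temperature; cleavage was followed with reads at 0 and 15 min, and Hill fitting gave concentration–response parameters.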
TbPGK inh – validation of Trypanosoma brucei phosphoglycerate kinase inhibitors; Potency, µM (series often up to 57.5 µM), for inactives: at the top dose activity change, negative = inhibition, usual class: inhibitors; shares compounds with Pol kappa inh; hit rate 79% among 500; TbPGK coupled GAPDH assay, Kinase-Glo luminescence; note: % is set by controls: 0 for no effect and ±100 for the full control effect; nearly all actives have a fitted effect of over 65% in size
Pol iota confirm – Confirm cherry-picked inhibitors of human polymerase iota | Pol iota primer extension, TAMRA/BHQ fluorescence | Potency, µM, usual class: inhibitors | hit rate 77% among 1,500 | shares compounds with Pol kappa inh
An asterisk follows results filed as active; u = inconclusive; x = no result shown; [ ] = another dose, or the depositor's remark. A selection: hits, their analogues and other compounds. The true share with any hit is near 2.4%. Calls come from the whole dose curve; as a rule, active = well fitted curve in the direction sought with a large enough effect; inconclusive = small, poorly fitted or top-dose-only effect, or another doubt; inactive = no such curve, though single readings can be large; an effect the other way counts as inactive or inconclusive. Potency is the fitted concentration of half-maximal effect.

SMILES | Pol eta inh | Pol kappa inh | WRN inhibitor | POLB inh | POLI inh | FEN1 inh | TbPGK inh | others
O=[N+]([O-])/C=C/c1cn(Cc2ccccc2)c2ccccc12 | -14% | -6% | -33% | -4% | -8% | -16% | x
O=C(c1ccc2c3n(nc2c1)-c1ccccc1CO3)N1CCCCC1 | -7% | 6% | 7% | 5% | 36% | -2% | 9.2µM*
Cc1ccn2c(=O)nc(SCC(=O)NC3CCCCC3)nc2c1 | -6% | 4% | 5% | x | 28% | -9% | x
COc1ccccc1C(=O)Nc1nc2ccccc2[nH]1 | -18% | -2% | 8% | 24% | 3% | -1% | 5.8µM*
Cc1ccc(C)c(Cn2c(=O)n(CCCCCC(=O)NCc3ccc4c(c3)OCO4)c(=O)c3sccc32)c1 | -11% | -1% | x | -1% | 13% | -2% | x
CC(C)=CCc1c(O)ccc2c1OC(c1ccc(O)c(O)c1)CC2=O (stereo not drawn) | -15% | -14% | -7% | u | -30% | -21% | x
CCOc1ccc(C(=O)Nc2cc(C)ccn2)cc1 | -18% | 3% | u | 30% | 93% | 3% | 16µM*
O=C(Oc1cc(=O)oc2c1c(=O)n1c3c(cccc23)CC1)c1ccc(F)cc1 | -15% | 1% | -13% | u | u | -10% | x | Pol iota confirm=11*
CCNc1nc(NCC)n2c(SCC(=O)Nc3cc(Cl)ccc3OC)nnc2n1 | u | -24% | -17% | x | u | 6% | x
Cc1cccc(/C(N)=N/OC(=O)c2ccc3c(c2)OCO3)c1 | -10% | -13% | 0% | -2% | -15% | 6% | 10µM*
COc1ccccc1-c1nc(-c2ccccn2)no1 | -15% | 11% | -8% | 20% | -1% | -1% | 18µM*
Cc1nc(Nc2nc3ccccc3o2)nc2c1CCC2 | 4% | -17% | -14% | 7% | 2% | -3% | x
CCOC(=O)C1CCN(S(=O)(=O)c2ccc3c(c2)CCCN3C(C)=O)CC1 | -4% | -5% | 13% | 0% | -1% | 14% | x
CCN1CCN(Cc2ccc(NC(=O)c3ccc(C)c(NC(=O)N4CCNC4=O)c3)cc2C(F)(F)F)CC1 | u | -2% | 0% | 25% | u | 3% | 26µM*
COc1ccc(OC)c(NC(=O)C2CCN(S(=O)(=O)c3ccc4c(c3)CCCC(=O)N4)CC2)c1 | -17% | 0% | x | 14% | 41% | -6% | x
COc1cc(SC)ccc1C(=O)NNC(=O)c1cc(C)oc1C | -17% | -7% | -9% | x | 91% | -3% | 13µM*
CC(=O)ON(C(C)=O)c1ccc(/C=C2/C=Cc3ccccc32)cc1 | x | -12% | x | x | 8% | -11% | x
COc1ccc(C(=O)O/N=C(\N)c2ccccn2)cc1 | -17% | 10% | 4% | 0% | 23% | 0% | 5.2µM*
Clc1ncc(C#Cc2ccccc2)c2ncncc12 | x | -3% | x | x | u | -10% | x
COc1ccc(C(CC(=O)c2ccccc2)C2CCCCC2=O)cc1 (stereo not drawn) | -9% | -1% | -30%[57.1 µM] | -1% | 33% | -9% | x
COc1ccc(N=Cc2ccc(N(CCC#N)CCC#N)cc2)cc1 | u | -8% | 3% | x | 23% | -2% | x
CNC(=O)C1CCC(Cn2c(=O)c3sccc3n(CC(=O)N3CCC(C)CC3)c2=O)CC1 (stereo not drawn) | -2% | 0% | x | -1% | 10% | -6% | -17%
O=C(COc1ccc(/C=N/NC(=O)c2ccncc2)cc1)Nc1ccccc1 | -12% | -7% | -21% | u | 10% | 1% | x
CC(=O)c1ccc(-n2c(CCC(=O)O)ccc2-c2cccs2)cc1 | u | -17% | -8% | u | u | 10% | x
Nc1ccc(NC(=O)c2ccc(C(=O)Nc3ccc(N)cc3)cc2)cc1 | -21% | 7% | -19% | u | 4% | -6% | x
SMILES | Pol eta inh | Pol kappa inh | WRN inhibitor | POLB inh | POLI inh | FEN1 inh | TbPGK inh | others
COc1ccc(NC(=O)/C(C#N)=C/c2ccc(Br)o2)cc1 | u | 79µM* | u | 10µM* | 22µM* | -17% | x | Pol iota confirm=u
COc1cccc2cc(C(=O)Nc3ccc(CC(=O)O)cc3)c(=O)oc12 | -19% | -22% | x | -16% | -29% | -11% | x
CC1=C/C(=C(/c2ccc(O)c(C)c2)c2ccccc2S(=O)(=O)O)C=CC1=O | -17% | -20% | -20% | x | u | u | x
Cc1ccc(S(=O)(=O)SC/C=C/CSS(=O)(=O)c2ccc(C)cc2)cc1 | -2% | -3% | u | x | 6% | -11% | x
COc1ccc(-n2nc(C(=O)Nc3ccc(OC)c(OC)c3)c3c4ccccc4n(C)c3c2=O)cc1 | u | -10% | -21%[11.6 µM] | -22% | u | -5% | x | Pol iota confirm=4.7*
NNc1nc2c(Cl)c(Cl)ccc2s1 | u | u | u | u | 14µM* | u | u | Pol iota confirm=67*
COc1ccc(N/C=C2\CCc3ccccc3C2=O)cc1 | -15% | -7% | -12% | 20% | 9% | -19% | 16µM*
O=C1CC(=O)OC(c2ccc([N+](=O)[O-])cc2)O1 | -7% | x | -29% | x | x | x | x
O=C(O)c1cc(N2C(=O)C=CC2=O)cc(N2C(=O)C=CC2=O)c1 | 2.2µM* | 2.2µM* | 8.9µM* | x | 1.1µM* | 10µM* | u
COc1cc2oc(=O)ccc2cc1O | x | 14%[60.1 µM] | x | x | x | x | x
Cc1ccc(N2C(=O)C(CC(=O)Nc3ccc(F)cc3)N(CCC3=CCCCC3)C2=O)cc1 (stereo not drawn) | -12% | -7% | x | 16% | 2% | -26% | x
COc1cccc2c1NC(C(=O)O)C1CC=CC21 (stereo not drawn) | 2.5µM* | 7.9µM* | 13µM* | 1.8µM* | 1µM* | 25µM* | 8.2µM*
CCCCNC(=O)CN1C(=O)c2c(c3ccccc3n2C)C1c1ccc(OC)cc1 (stereo not drawn) | -16% | -2% | x | -3% | -5% | 5% | x
Cc1ccc(-c2cc(C(=O)O)c3cc(Br)ccc3n2)s1 | -2% | -12% | -7% | 2% | 11% | -9% | x
Cc1nc2c(C(=O)NCCc3ccccc3)c[nH]n2c(=O)c1Cl | -11% | -5% | -14% | 34% | 23% | -20% | x
C#Cc1ccc(C(=O)NCc2ccc(N3CCCC3=O)cc2)cc1 | 16µM* | u | -13%[11.6 µM] | 18µM* | u | -8% | x | Pol iota confirm=42*
Cc1cc(NC(=O)c2cc(-c3ccccc3)on2)n(-c2ccccc2)n1 | 2% | -4% | -8%[57.1 µM] | -13% | -18% | -14% | x
